# Compound activity deposited in PubChem BioAssay by National Center for Advancing Translational Sciences (NCATS).
# An excerpt weighted towards active compounds, which were near 2.9% of everything screened.
# EPAC2 ant val – Validation qHTS for antagonist of cAMP-regulated guanine nucleotide exchange factor 4 (EPAC2) | Rap guanine nucleotide exchange factor 4 (Homo sapiens), Q8WZA2 | EPAC2 Rap1B BODIPY-GDP exchange, fluorescence | Potency, µM (titrated, usually from 112 µM), for inactives: at the highest dose activity, negative = inhibition, hits mostly inhibitors | actives 1.7% (n = 16,000);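 also: 100% = activation by cAMP agonist control; nearly all actives have a fitted effect of over 40% in size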
#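 Normalized against a 6.5 mM cAMP agonist control, compounds were tested on 100 nM EPAC2 exchanging Rap1B-bound BODIPY-GDP (250 nM) for 50 uM GDP. Fluorescence drop (ex 480, em 540 nm) was tracked at room temperature over 30 min at 5-min intervals.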
# EPAC1 agonist – Validation qHTS for agonist of cAMP-regulated guanine nucleotide exchange factor 3 (EPAC1). Rap guanine nucleotide exchange factor 3 (Homo sapiens), O95398. EPAC1 Rap1b BODIPY-GDP exchange, fluorescence. Potency, µM, without a hit: max response, positive = active, most hits filed as activators. actives 1% (n = 16,000); also: nearly all actives have a fitted effect of over 70% in size
# Target sequence (O95398 whole entry, looked up): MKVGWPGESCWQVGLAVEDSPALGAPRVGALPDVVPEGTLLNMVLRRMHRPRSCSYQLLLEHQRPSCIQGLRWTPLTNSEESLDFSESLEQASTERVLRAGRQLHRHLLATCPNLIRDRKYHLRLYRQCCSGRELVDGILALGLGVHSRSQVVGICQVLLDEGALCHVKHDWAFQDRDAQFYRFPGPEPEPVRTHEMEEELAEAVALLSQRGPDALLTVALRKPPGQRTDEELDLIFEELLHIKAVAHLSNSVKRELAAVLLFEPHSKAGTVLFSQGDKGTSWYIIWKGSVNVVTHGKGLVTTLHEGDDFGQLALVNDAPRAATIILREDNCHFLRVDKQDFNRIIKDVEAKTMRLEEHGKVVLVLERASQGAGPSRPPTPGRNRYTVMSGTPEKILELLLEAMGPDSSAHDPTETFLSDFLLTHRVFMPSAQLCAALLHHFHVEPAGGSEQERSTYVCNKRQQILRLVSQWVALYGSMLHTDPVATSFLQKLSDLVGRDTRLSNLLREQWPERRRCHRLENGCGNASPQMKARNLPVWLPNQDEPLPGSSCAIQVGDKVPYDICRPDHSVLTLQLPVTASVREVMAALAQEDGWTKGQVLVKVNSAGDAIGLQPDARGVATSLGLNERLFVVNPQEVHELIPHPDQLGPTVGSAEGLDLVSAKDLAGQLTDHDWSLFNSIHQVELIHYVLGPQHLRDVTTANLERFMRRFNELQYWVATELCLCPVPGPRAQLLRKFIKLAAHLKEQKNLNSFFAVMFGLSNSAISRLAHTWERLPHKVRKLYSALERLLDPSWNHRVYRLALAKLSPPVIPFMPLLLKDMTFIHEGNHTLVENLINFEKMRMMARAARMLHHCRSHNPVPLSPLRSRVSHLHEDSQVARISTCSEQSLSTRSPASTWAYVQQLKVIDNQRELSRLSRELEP
# Active calls of the source: *; i = inactive; ? = inconclusive; ! = repeats disagree; [ ] = dose if it differs, or a comment. Calls follow the shape of the dose curve; as a rule, active = well fitted curve in the direction sought with a large enough effect; inconclusive = small, poorly fitted or top-dose-only effect, or another doubt; inactive = no such curve, though single readings can be large; an effect the other way counts as inactive or inconclusive. Unless noted, % is scaled to controls: 0 for no effect and ±100 for the full control effect; potency is read from the fitted curve at half-maximal effect.
SMILES,EPAC2 ant val,EPAC1 agonist
CO[C@H]1[C@H](NC(=O)c2cccs2)c2ccccc2C12CCN(Cc1cccn1-c1ccccn1)CC2,-7.3%,-9.1%
Cc1cc(-c2ccnc(-n3ncc(C(=O)NCC4COCCO4)c3C3CC3)n2)c(C)s1 (stereo not given),-27.2%,14.4%
COc1cc(OC)c(C(C)=O)c(O)c1C,-8.8%,-16.8%
CCCCC/C=C\C/C=C\C/C=C\C/C=C\CCCC(=O)O,?,-16.6%
COc1ccc(C(=O)N2CCC3(CCCN(c4ccncc4)C3)CC2)cc1,-25.0%,5.6%
c1cncc(CNc2ccnc(-c3cccnc3)n2)c1,5.9%,20.1%
O=C(O)C1=CC(=C(c2ccc(O)c(C(=O)O)c2)c2ccc(O)c(C(=O)O)c2)C=CC1=O,39.8µM*!,?
Cc1cc(C(=O)NCc2nc(-c3ccccc3NC(=O)C3CCCO3)oc2C)nc(C)n1 (stereo not given),?,-9.1%
COc1ccc(SC[C@H](C)CN2CC[C@H](O)CCC2=O)cc1,-5.2%,19.5%
N[C@H](C(=O)O)[C@@H](O)c1ccc(O)c(O)c1,79.4µM*,?
CN(C)C(=O)c1ccc(/C=C/c2ccnc3ccccc23)cc1,19.8%,?
C=Nc1ccc(/C=C/c2ccnc3ccccc23)cc1,28.3%,100µM*
CC(C)(C)[C@H]1CCC(=O)N([C@H](CN=[N+]=[N-])Cc2ccccc2)CC1,56.2µM*,-84.3%
CC(=O)Oc1ccc(C(c2ccc(OC(C)=O)cc2)c2ccccn2)cc1,17.8µM*,-44.1%
Cc1ccccc1-c1ccc(CN2CCc3nnc(C(NS(C)(=O)=O)C(C)C)n3CC2)cc1 (stereo not given),?,-7.5%
CNc1cc(OC)c(C(=O)N[C@H]2CCN(Cc3ccccc3)[C@H]2C)cc1Cl,?,-30.4%
CC(NC(=O)c1cc(F)ccc1F)c1nnc2n1CCN(Cc1ccc(-c3ccccc3)cc1)CC2 (stereo not given),-17.8%,0.0%
Nc1ccc(O)c(C(=O)O)c1,7.7%,?
CSc1ccccc1C(=O)NCc1nc(-c2cccc(NC(=O)c3ccoc3C)c2)oc1C,-26.5%,8.8%
[N-]=[N+]=NC[C@H](Cc1ccccc1)N1CC[C@@H](O)CCC1=O,-5.2%,12.5%
c1ccc(C(NCc2cccnc2)(c2ccccc2)c2ccccc2)cc1,10µM*,?
O=c1c(-c2ccc(O)cc2)coc2cc(O)cc(O)c12,-18.1%,-4.9%
Cc1cccc(N(C)C(=S)Oc2ccc3c(c2)CCC3)c1,-12.1%,23.9%
N=C(N)c1ccc(OCCCOc2ccc(C(=N)N)cc2Br)c(Br)c1,21.3%,-1.0%
Cc1[nH]c2ccccc2c1/C=C/c1ccc2ccccc2n1,-14.2%,100µM*
SMILES,EPAC2 ant val,EPAC1 agonist
Cc1ccc(SC[C@H](C)CN2CC[C@H](C)CCC2=O)cc1,?,-42.7%
CC(C)c1c(C(=O)NCC(C)(C)N2CCOCC2)cnn1-c1nccc(-c2cccs2)n1,-18.7%,5.1%
O=C1CCCCN1CCC(=O)N1CCOc2ccc(C(O)C3CCCCC3)cc2C1 (stereo not given),?,-27.1%
O=c1cc(O)cc(/C=C/c2ccc(O)c(O)c2)o1,-1.7%,1.8%
Cc1ccc2nccc(/C=C/c3ccc(N(C)C)cc3)c2c1,65.9%,112µM*
CC(C)(C=O)Cc1cc(C(C)(C)C)c(O)c(C(C)(C)C)c1,?,4.8%
COCCN(C)C(=O)c1cnn(-c2ncc3c(n2)-c2ccccc2CC3)c1C,3.5%,-13.4%
COc1ccc2c(c1)-c1nc(-n3ncc(C(=O)NCc4cccnc4)c3C3CC3)ncc1CC2,-7.5%,0.1%
